HCV inh = qHTS Assay for Inhibitors of Hepatitis C Virus (HCV) | Huh7.5.1 HCVcc-Cre infection, luciferase reporter, 44 h | Potency, µM (titrated, usually from 41.8 µM), for inactives: at the top dose activity change, negative = inhibition, usual class: inhibitors | hit rate 3.4% among 340,000 | AID 651820, 2012; further: on the % scale 0 is the no-effect control and ±100 the full control effect
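Infectious HCV cell culture screen: compound-treated cells (1,000/well, pre-plated 4 h) are infected with HCVcc-Cre at roughly 0.5 moi and grown 44 h. Infection is quantified by luciferase signal after 15 min substrate incubation at room temperature.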
Vaccinia mCherry = qHTS for Stage-Specific Inhibitors of Vaccinia Orthopoxvirus: mCherry Reporter Primary qHTS | AID 720579, 2013 | Potency, µM (titrated, usually from 36.5 µM), without a hit: at the highest dose activity change, negative = inhibition, most hits filed as inhibitors | Vaccinia virus mCherry reporter infection, fluorescence | hit rate 0.63% among 310,000; calls by dose curve; tested in A549 cells; further: on the % scale 0 is the no-effect control and ±100 the full control effect; nearly all actives have a fitted effect of over 35% in size
NS1 inh = qHTS Assay for Inhibitors of Influenza NS1 Protein Function; hit rate 0.4% among 270,000; Potency, µM (series often up to 46.1 µM), inactives show at the top dose activity, positive = more growth; calls by dose curve; further: actives are rising curves; nearly all actives have a fitted effect of over 50% in size
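Compounds were scored for reversing the slow growth caused by influenza A NS1 in S. cerevisiae, measured by optical density at 600 nm. Assay medium contained 2% galactose at pH 6.0; NS1-free yeast of the same strain were the positive control.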
Pf growth 48h = Primary qHTS for delayed death inhibitors of the malarial parasite plastid, 48 hour incubation. P. falciparum luciferase growth in erythrocytes, 48 h. Potency, µM (highest dose often 28.7 µM), inactives show top-dose activity change, negative = inhibition, hits mostly inhibitors. hit rate 5.9% among 310,000; further: on the % scale 0 is the no-effect control and ±100 the full control effect
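Growth was read as firefly luciferase luminescence after a 48 h, 37 C, 5% CO2 exposure of compounds to reporter-bearing P. falciparum cultures (0.1% parasitemia, 2% hematocrit final) in Albumax-supplemented RPMI 1640.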
Vaccinia Venus = qHTS for Stage-Specific Inhibitors of Vaccinia Orthopoxvirus: Venus Reporter Primary qHTS; Potency, µM (titrated, usually from 36.5 µM), without a hit: top-dose activity change, negative = inhibition, hits mostly inhibitors; Vaccinia virus Venus reporter expression, fluorescence; hit rate 0.46% among 330,000; AID 720580, 2013; calls by dose curve; tested in A549 cells; further: on the % scale 0 is the no-effect control and ±100 the full control effect; nearly all actives have a fitted effect of over 30% in size
Pf growth 96h = Primary qHTS for delayed death inhibitors of the malarial parasite plastid, 96 hour incubation; P. falciparum luciferase reporter growth, 96 h; Potency, µM (highest dose often 28.7 µM), for the others: at the top dose activity change, negative = inhibition, hits mostly inhibitors; hit rate 6.9% among 320,000; AID 504834, 2011; further: on the % scale 0 is the no-effect control and ±100 the full control effect
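P. falciparum expressing integrated firefly luciferase grown in erythrocytes (2% hematocrit, 0.05% parasitemia final) with compounds for 96 hours at 37 C, 5% CO2. Growth inhibition read as loss of luminescence after adding luciferase detection reagent.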
Starred values were filed as active, the others as inactive; i = inactive; ? = inconclusive; · = no result shown; [ ] = remark or other dose. An excerpt weighted towards active compounds, which were near 11% of everything screened. Unless noted, the call rests on the fitted dose curve; in most records, active means well fitted inhibition curve with a large enough effect; inconclusive means small, poorly fitted or top-dose-only effect, or another doubt; inactive means no such curve, though single readings can be large or run the other way. Potency means the concentration at half of the fitted maximal effect.

SMILES	HCV inh	Vaccinia mCherry	NS1 inh	Pf growth 48h	Vaccinia Venus	Pf growth 96h
Cc1ccc(C2C3=C(CC(C)(C)CC3=O)Nc3[nH]c(=S)[nH]c(=O)c32)cc1 (configuration not stated)	-1%	·	8.9µM*	-25%	·	?
O=C(NCCc1ccc(Cl)cc1)C1CCN(c2ncnc3c2nc2n3CCCCC2)CC1	·	-19%	·	·	-9%	·
Cc1ccccc1/C=C1\C(=O)Nc2ccc(F)cc21	-7%	?	-10%	5%	-19%	9%
COc1ccc(F)cc1C(=O)C1CCCN(Cc2c[nH]c3ccccc23)C1 (configuration not stated)	-23%	·	6%	?	·	13µM*
Cc1cc(C)c2c(n1)sc1c(O)cc(=O)[nH]c12	4%	·	?	18%	·	7.4µM*
O=C(NC1CCCCC1)c1cccc(S(=O)(=O)N2CCCCC2)c1	0%	-10%	4%	9%	-1%	4.1µM*
COc1ccc(CCNS(=O)(=O)c2cc3c4c(c2)C(C)C(=O)N4CCC3)cc1OC (configuration not stated)	-9%	·	14%	0%	·	?
Cc1ccc2nc(-c3ccncc3)cc(C(=O)NCc3ccccc3F)c2c1	-21%	·	-14%	?	·	15µM*
NS(=O)(=O)c1ccc(O)c(N2C(=O)c3cccc4c(C(=O)c5ccccc5)ccc(c34)C2=O)c1	·	·	·	12%	·	26%
O=C(Nc1ccc2c(c1)C(=O)N(CC1CCCO1)C2=O)c1ccccc1Br (configuration not stated)	-18%	·	0%	?	·	?
Clc1ccc(-c2csc(Nc3ccccc3)[n+]2Cc2ccco2)c(Cl)c1	?	·	-3%	12µM*	·	?
CC(=O)Oc1ccc(OC(C)=O)c(SCCCCCN2CCOCC2)c1	11µM*	·	-3%	5.2µM*	·	7.4µM*
Cc1ccc(C(=O)NC(=S)Nc2ccc(N3CCN(C(=O)c4ccco4)CC3)cc2)cc1	11µM*	-20%	3%	?	-30%	5.2µM*
Cc1ccc(Nc2nc(-c3cccnc3)nc3ccccc23)cc1	1.1µM*	-6%	9%	15µM*	?	5%
O=C(N/N=C/c1coc2ccccc2c1=O)c1cccc([N+](=O)[O-])c1	8%	3%	-3%	-3%	2%	5.9µM*
CCC1CCc2sc(C(=O)NC3CCN(Cc4ccccc4)CC3)cc2C1 (configuration not stated)	10µM*	-20%	·	?	-28%	?
CC1=C(c2ccc(C)cc2)S(=O)(=O)NC1=NCc1ccccc1Cl	·	-29%	·	·	-26%	·
Cc1ccc(CN2CCSc3ccc(C(=O)Nc4ccc(C)cc4)cc32)cc1	·	i	·	·	-17%	·
COc1cccc(/C=C(/C(=O)OCC(N)=O)c2ccccc2)c1	-5%	-30%	·	-1%	-21%	13%
COc1ccccc1C(=O)Nc1ccc(N2CCCCC2)cc1	15%	-21%	-59%	·	-5%	109%
Cc1ncoc1C(=O)Nc1cccc(Cl)c1C	-3%	·	-4%	39%	·	7%
CCCc1nn2c(=O)cc(COC(=O)c3ccco3)nc2s1	·	-14%	·	·	-2%	·
C=CCC1C=C(Cc2ccccc2)CC(CC=C)N1 (configuration not stated)	-10%	·	·	?	·	4%
O=C(c1cc([N+](=O)[O-])ccc1N1CCOCC1)N1CCN(c2ccc([N+](=O)[O-])cc2)CC1	2%	-25%	·	?	-29%	9.3µM*
CCOc1ccc(CN2CCN(CCCn3cccn3)CC2CCO)cc1 (configuration not stated)	1%	·	3%	35%	·	28%
SMILES	HCV inh	Vaccinia mCherry	NS1 inh	Pf growth 48h	Vaccinia Venus	Pf growth 96h
CC(C)C(=O)Nc1ccc(N2CCCC2)cc1	-8%	-14%	14%	·	-3%	4.1µM*
Cc1ccc(C)c(NS(=O)(=O)c2ccc(NC(=O)c3ccco3)cc2)c1	-25%	·	-10%	10µM*	·	12µM*
O=c1ccc2ccc(O[C@@H]3O[C@H](CO)[C@@H](O)[C@H](O)[C@H]3O)c(O)c2o1	34%	-15%	·	28%	-1%	36%
COc1cc(/C=C/C(=O)Nc2cc(C(F)(F)F)ccc2Cl)cc(OC)c1OC	?	-29%	0%	10µM*	-21%	2.6µM*
O=C(CSc1nc2ccccc2s1)N1c2ccccc2Sc2ccc(C(F)(F)F)cc21	?	-10%	13%	15µM*	-23%	?
O=C(/C=C/c1ccccc1)c1c[nH]c2ccccc12	0%	-21%[7.34 µM]	-34%	228%	-18%[7.34 µM]	19%
CN1CCN(c2ccc([N+](=O)[O-])cc2/C=N/NC(=O)c2cccc([N+](=O)[O-])c2)CC1	-20%[0.335 µM]	·	6%	?	·	0%
CCN(CC)CCCN(C(=O)c1ccccc1F)c1nc(-c2ccc(OC)cc2)cs1	?	?	-17%	4.1µM*	-30%	-30%
O=C(O)c1nn(-c2ccccc2C(F)(F)F)cc1O	18%	·	?	?	·	20%
CN1CCN(c2ccccc2NC(=O)c2ccc(OCc3ccccc3)cc2)CC1	11µM*	·	-10%	7.4µM*	-24%	13µM*
CC(C)(C)OC(=O)NCCCCCc1cn([C@@H](CO)C(=O)NCCCCCCCCCCC(=O)N2CCN(C(=O)OC(C)(C)C)CC2)nn1	?	?	·	1.2µM*	?	2.9µM*
CCc1ccc(-c2nn(-c3cc(Cl)ccc3[N+](=O)[O-])c(=O)c3ccccc23)cc1	-4%	·	6%	?	-6%	9.3µM*

Source: PubChem
